In the library only some 15% were active in any assay of this set; here they are far more common.
RORg inh: blocks mouse ROR gamma transcriptional activity. P51450. Drosophila S2 Gal4-RORgamma UAS-luciferase reporter, 20 h. Potency, µM (doses to about 53.6 µM), actives largely listed as inhibitors. actives 5.4% (n = 310,000). AID 2551; also: nearly all actives have a fitted effect of over 60% in size
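Compounds are pin-transferred onto Drosophila Schneider cells expressing a copper-inducible Gal4–ROR gamma transactivation domain fusion. After 1 hr, copper sulfate is added to 700 uM final; luciferase is read 20 hr later.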
VP16 counter: Gal4-VP16 reporter inhibition counter-screen. AID 2546. Drosophila S2 Gal4-VP16 UAS-luciferase, luminescence, 20 h. Potency, µM (top dose mostly 53.6 µM), hits mostly inhibitors. actives 3.5% (n = 310,000);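 also: Gal4-VP16 expression switched on by copper sulfate through the metallothionein promoter; nearly all actives have a fitted effect of over 50% in size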
12-LOX inh: inhibitors of human 12S-lipoxygenase ALOX12 | P18054 | purified 12hLO, xylenol orange hydroperoxide absorbance | Potency, µM (series often up to 108 µM), most hits filed as inhibitors | actives 1.1% (n = 580,000)
Target sequence (P18054 whole entry, looked up): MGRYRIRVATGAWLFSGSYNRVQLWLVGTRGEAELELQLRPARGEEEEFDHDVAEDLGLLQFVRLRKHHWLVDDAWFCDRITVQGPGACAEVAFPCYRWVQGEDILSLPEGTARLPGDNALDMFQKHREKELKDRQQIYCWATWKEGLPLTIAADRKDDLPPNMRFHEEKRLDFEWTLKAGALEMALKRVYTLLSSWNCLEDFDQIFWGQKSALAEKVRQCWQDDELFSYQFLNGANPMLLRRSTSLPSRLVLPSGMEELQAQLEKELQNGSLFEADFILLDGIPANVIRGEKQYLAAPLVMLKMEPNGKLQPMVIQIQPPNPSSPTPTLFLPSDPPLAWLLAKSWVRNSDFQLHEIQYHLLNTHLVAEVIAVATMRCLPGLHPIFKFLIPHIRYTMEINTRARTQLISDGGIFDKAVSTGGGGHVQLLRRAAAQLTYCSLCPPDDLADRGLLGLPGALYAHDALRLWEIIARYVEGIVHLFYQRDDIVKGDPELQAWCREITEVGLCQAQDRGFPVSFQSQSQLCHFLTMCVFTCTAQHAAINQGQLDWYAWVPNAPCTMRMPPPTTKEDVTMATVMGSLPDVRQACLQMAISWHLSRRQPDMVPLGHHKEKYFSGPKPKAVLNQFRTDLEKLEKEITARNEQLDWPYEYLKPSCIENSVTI
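Purified human 12hLO (150 nM final) in 25 mM Hepes, 0.01% Triton X-100, pH 7.0 was preincubated 15 min at room temperature with compound. Then 40 uM arachidonic acid was added, 30 min. Hydroperoxide was read by Fe-XO absorbance ratio 573/405 nm.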
ELG1 repair inh: blocks ELG1-dependent DNA repair in HEK293T cells; HEK293T ELG1-luciferase reporter, luminescence, 16 h; DNA damage induced by 5-fluorouridine; Potency, µM (top dose mostly 46.1 µM), hits mostly inhibitors; actives 2.3% (n = 330,000); AID 504467; also: nearly all actives have a fitted effect of over 55% in size
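5-Fluorouridine DNA damage + compound/DMSO, 2,000 cells/well, 16 h, 37 °C/5% CO2. ONE-Glo, 30 min RT, luminescence. Readout = decrease in reporter signal.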
TDP1 cell CPT: DT40-hTDP1 cell growth loss with CPT; chicken DT40 Tdp1-/-;hTDP1 cells + 20 nM CPT, ATP luminescence, 48 h; Potency, µM (doses to about 46.2 µM), most hits filed as inhibitors; actives 12% (n = 420,000); AID 686979; also: nearly all actives have a fitted effect of over 55% in size
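Chicken DT40 Tdp1-/- cells stably complemented with human TDP1 were seeded at 400 cells/well in medium containing 20 nM camptothecin, exposed to pin-transferred compounds, and grown at 37 °C for at least 48 hr. Viability was read as ATP luminescence.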
DT40 TDP1 no CPT: qHTS for Inhibitors of human tyrosyl-DNA phosphodiesterase 1 (TDP1): qHTS in cells in absence of CPT; DT40 Tdp1-/- hTDP1 cells, no CPT, ATP luminescence, 48 h; AID 686978, 2013; actives 15% (n = 420,000); Potency, µM (series often up to 46.2 µM), usual class: inhibitors; also: nearly all actives have a fitted effect of over 55% in size
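Camptothecin absent (DMSO only). Human TDP1-complemented DT40 knockout cells, 400 cells/well, 37 °C for minimum 48 hr; ATP measured via CellTiter-Glo, 30 min dark incubation, luminescence.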
Each line names hits and unclear results; the compound was inactive in the other large screens. Calls follow the shape of the dose curve; as a rule, active = well fitted curve in the direction sought with a large enough effect; inconclusive = small, poorly fitted or top-dose-only effect, or another doubt; inactive = no such curve, though single readings can be large; an effect the other way counts as inactive or inconclusive.

CCCC(=O)Nc1nn(CC(C)C)c2nc3cc(C)ccc3cc12	12-LOX inh inconclusive
Cc1ccc(C2c3c(-c4ccccc4O)n[nH]c3C(=O)N2CCCO)cc1 (configuration not stated)	TDP1 cell CPT 18.4µM, DT40 TDP1 no CPT 29.1µM (no result: RORg inh, VP16 counter, ELG1 repair inh)
CCOc1ccc(NC(=O)CSc2nc3ccccc3nc2N2CCC(C)CC2)cc1	none (no result: RORg inh, VP16 counter, ELG1 repair inh, TDP1 cell CPT, DT40 TDP1 no CPT)
CCOCC(=O)Nc1nnc(COc2ccc(Cl)cc2)s1	12-LOX inh inconclusive, TDP1 cell CPT 16.4µM, DT40 TDP1 no CPT 23.1µM
O=C(CCCc1ccccc1)c1ccc2c(c1)OCCO2	RORg inh 1.12µM, VP16 counter 2.24µM, ELG1 repair inh inconclusive
COc1cc2cc(C(c3nnnn3C3CCCC3)N3CCc4ccccc43)c(=O)[nH]c2cc1OC (configuration not stated)	TDP1 cell CPT inconclusive, DT40 TDP1 no CPT inconclusive
N#Cc1nc(-c2ccccc2)oc1N1CCN(C(=O)c2cccs2)CC1	none (no result: RORg inh, VP16 counter, ELG1 repair inh, TDP1 cell CPT, DT40 TDP1 no CPT)
CS(=O)(=O)N1CCC(C2CCN(C(=O)c3ccc(Cl)s3)C2)CC1 (configuration not stated)	none (no result: RORg inh, VP16 counter, ELG1 repair inh, TDP1 cell CPT, DT40 TDP1 no CPT)
Cn1cnc(C(=O)N2[C@@H]3CC[C@H]2CC(NC(=O)c2ccc(F)cc2)C3)c1 (some centres not stated)	none (no result: RORg inh, VP16 counter, ELG1 repair inh, TDP1 cell CPT, DT40 TDP1 no CPT)
COCCN(Cc1nc2ccccc2c(=O)[nH]1)C(=O)COc1ccccc1-c1ccccc1	ELG1 repair inh inconclusive, TDP1 cell CPT inconclusive, DT40 TDP1 no CPT 23.1µM (no result: RORg inh, VP16 counter)
CC(=O)N1CCN(C(=O)C2CCNCC2)C[C@@H]1C(=O)N[C@@H](CC1CCCCC1)C(N)=O	none (no result: RORg inh, VP16 counter, ELG1 repair inh, TDP1 cell CPT, DT40 TDP1 no CPT)
O=C(c1ccc(CSc2nc3ccncc3n2Cc2cccc(F)c2)cc1)N1CCCCC1	TDP1 cell CPT inconclusive, DT40 TDP1 no CPT 21µM (no result: RORg inh, VP16 counter, ELG1 repair inh)
CC1CCN([C@@H]2[C@H](O)[C@H](CO)O[C@@H]2CNC(=O)c2ccc(F)c(Cl)c2)CC1	none (no result: RORg inh, VP16 counter, ELG1 repair inh, TDP1 cell CPT, DT40 TDP1 no CPT)
CCCCN1C(=O)c2[nH]nc(-c3ccccc3O)c2C1c1ccc(OCc2ccccc2)c(OC)c1 (configuration not stated)	TDP1 cell CPT inconclusive, DT40 TDP1 no CPT 20.6µM (no result: RORg inh, VP16 counter, ELG1 repair inh)
CCOC(=O)Cc1cc(=O)n2[nH]c(C)c(-c3ccc(Cl)cc3)c2n1	RORg inh 11µM, VP16 counter inconclusive, TDP1 cell CPT 16µM, DT40 TDP1 no CPT 11µM
O=C(Cn1ncc2c3ccccc3n(Cc3ccccc3F)c2c1=O)NC1CC1	ELG1 repair inh inconclusive
S=C(NCCc1ccccc1)N/N=C/c1cccc(Cl)c1Cl	RORg inh 22.4µM, VP16 counter inconclusive, 12-LOX inh 50.1µM
O=c1[nH]c(=O)n(C2OC(CO)C(O)C2O)cc1F (configuration not stated)	TDP1 cell CPT 0.15µM, DT40 TDP1 no CPT 0.037µM (no result: RORg inh, VP16 counter, 12-LOX inh, ELG1 repair inh)
Cn1nc(C(=O)Nc2ncc(Cc3cc(C(F)(F)F)ccc3Cl)s2)c2ccccc2c1=O	none (no result: RORg inh, VP16 counter, ELG1 repair inh, TDP1 cell CPT, DT40 TDP1 no CPT)
CCOc1ccccc1NC(=O)NC(c1ccccc1)c1nnc(-c2ccc(Cl)cc2)o1 (configuration not stated)	none (no result: RORg inh, VP16 counter, ELG1 repair inh, TDP1 cell CPT, DT40 TDP1 no CPT)
Cc1cc(=O)oc(C)c1C(=O)Nc1cc(C(F)(F)F)cc(C(F)(F)F)c1	none (no result: RORg inh, VP16 counter, ELG1 repair inh, TDP1 cell CPT, DT40 TDP1 no CPT)
CCn1nc(NC(=O)c2ccncc2)c2cc3cc(C)ccc3nc21	RORg inh inconclusive, ELG1 repair inh inconclusive, TDP1 cell CPT inconclusive, DT40 TDP1 no CPT 23µM
Cc1cccnc1C(C)n1cc(-c2ccccc2-c2ccco2)nn1 (configuration not stated)	none (no result: RORg inh, VP16 counter, ELG1 repair inh, TDP1 cell CPT, DT40 TDP1 no CPT)
CCC(=O)N1CCC(N(C(=O)CC)C2CCOCC2)CC1	none (no result: RORg inh, VP16 counter, ELG1 repair inh, TDP1 cell CPT, DT40 TDP1 no CPT)
CCN(CC)c1nc2cc(OC)ccc2cc1C#N	RORg inh inconclusive, 12-LOX inh inconclusive, TDP1 cell CPT 20.6µM, DT40 TDP1 no CPT 16.4µM
CCS(=O)(=O)c1ccc(-c2csc(-c3ccccc3)n2)c(Cl)c1Cl	RORg inh inconclusive, TDP1 cell CPT 16µM, DT40 TDP1 no CPT 21µM
BrC(=C\c1ccccc1)/C=N/N1CCN(Cc2ccccc2)CC1	VP16 counter inconclusive, TDP1 cell CPT 1.84µM, DT40 TDP1 no CPT 3.26µM
CN1C[C@H](NC(=O)NC2(c3ccccc3)CCOCC2)CCC[C@@H](C(=O)NCc2cc(F)cc(F)c2)CC1=O	12-LOX inh 22µM (no result: RORg inh, VP16 counter, ELG1 repair inh, TDP1 cell CPT, DT40 TDP1 no CPT)
O=S(=O)(Nc1ccc2c(c1)nc1n2CCN(Cc2ccccc2)C1)c1ccccc1	RORg inh inconclusive, TDP1 cell CPT 23µM, DT40 TDP1 no CPT 23µM
CCOc1ccc(C2c3c(-c4ccccc4O)n[nH]c3C(=O)N2Cc2cccnc2)cc1OC (configuration not stated)	none (no result: RORg inh, VP16 counter, ELG1 repair inh)
CCn1c2ccccc2c2cc(NC(=O)c3cccc([N+](=O)[O-])c3C)ccc21	12-LOX inh inconclusive, ELG1 repair inh inconclusive, TDP1 cell CPT inconclusive, DT40 TDP1 no CPT 14.6µM
COc1ccccc1[C@@H]1CN(C(=O)c2cc(C(C)C)[nH]n2)C[C@H]1C(=O)O	none (no result: RORg inh, VP16 counter, ELG1 repair inh, TDP1 cell CPT, DT40 TDP1 no CPT)
COCCc1noc([C@@H]2CN(C3CCCCC3)C[C@H]2CO)n1	none (no result: RORg inh, VP16 counter, ELG1 repair inh, TDP1 cell CPT, DT40 TDP1 no CPT)
CCn1c2ccccc2c2cc(NC(=O)c3ccc(C)c([N+](=O)[O-])c3)ccc21	ELG1 repair inh inconclusive, TDP1 cell CPT 5.8µM, DT40 TDP1 no CPT 3.26µM
Cc1ccc2nc(C(=O)N[C@H]3COC[C@H]3Cc3cc(C)no3)cn2c1	none (no result: RORg inh, VP16 counter, ELG1 repair inh, TDP1 cell CPT, DT40 TDP1 no CPT)

From PubChem BioAssay
